Results filed as inconclusive are left out. A call without a number means that no potency is given here. Active and inactive are the calls of the source. Calls come from the whole dose curve; as a rule, active = well fitted inhibition curve with a large enough effect in the repeat runs; inconclusive = weak or mixed curves; inactive = flat fitted curve, though single readings scatter.
Molecular target: Luciferin 4-monooxygenase (Photinus pyralis) (UniProt P08659)
Assay: qHTS assay to identify small molecule inhibitors of firefly luciferase (AID 1224835); note: nearly all actives have a fitted effect of over 25% in size
Settings: purified P. pyralis luciferase, luminescence inhibition; series mostly up to 115 µM
Source text: U.S. Tox21 Program National Center for Advancing Translational Sciences [NCATS] NIH Chemical Genomics Center [NCGC] U.S. Environmental Protection Agency [EPA] National Institutes of Environmental Health Sciences [NIEHS] National Toxicology Program [NTP] U.S. Food and Drug Administration [FDA] Tox21 Assay Overview: Firefly (Photinus pyralis) luciferase is one of the most commonly used transcriptional reporters. Firefly luciferase reporter-gene assays are generally considered one of the most sensitive assay types (Wood, 1995; Wood, 1998). However, it was initially observed, in 1991, by Thompson et al., that compounds that resemble the substrates of firefly luciferase (FLuc) can act as competitive inhibitors of the enzyme, and that these compounds, upon interaction with luciferase in the cell, can actually stabilize the protein and increase its half-life. Previous profiling work by other groups to determine the prevalence of compounds that affect FLuc enzymatic activity (PubChem AID 411) identified that ~3% of the MLSMR library (then at ~72K) inhibited FLuc. […] Thus the Tox21 10K library is profiled for activity against FLuc using a biochemical assay of purified FLuc and KM concentrations of FLuc substrates (D-luciferin and ATP).
These assay plates were then treated with 23nL of compound or DMSO using a Kalypsys pin tool, which allows for delivery of a 6-point interplate titration of each compound to the assay plate (quantitative HTS.) 1 uL of firefly luciferase mix (containing 50 mM Tris acetate, pH 7.6, 0.04 uM P. pyralis luciferase, 0.01% Tween, 0.05% BSA and dH2O) was then delivered by FRD to each well. Luciferase activity was then measured using a ViewLux CCD imager.

Luciferin 4-monooxygenase (Photinus pyralis), sequence (P08659 whole entry, looked up): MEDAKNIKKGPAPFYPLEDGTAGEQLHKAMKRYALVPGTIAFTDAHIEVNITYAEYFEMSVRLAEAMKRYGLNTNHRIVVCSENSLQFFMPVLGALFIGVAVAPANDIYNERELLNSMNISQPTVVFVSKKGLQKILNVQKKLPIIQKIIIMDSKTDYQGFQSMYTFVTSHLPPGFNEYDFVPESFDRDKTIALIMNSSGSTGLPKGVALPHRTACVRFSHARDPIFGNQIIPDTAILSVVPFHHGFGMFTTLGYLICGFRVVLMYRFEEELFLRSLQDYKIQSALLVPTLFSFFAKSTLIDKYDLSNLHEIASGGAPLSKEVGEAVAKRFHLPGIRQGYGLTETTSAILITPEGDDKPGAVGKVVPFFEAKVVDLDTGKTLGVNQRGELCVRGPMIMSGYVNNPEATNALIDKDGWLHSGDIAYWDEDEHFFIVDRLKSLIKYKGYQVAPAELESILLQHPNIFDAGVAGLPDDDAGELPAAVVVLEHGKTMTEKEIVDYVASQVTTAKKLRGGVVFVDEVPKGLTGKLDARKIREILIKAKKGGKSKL

Row | SMILES | Potency | activity change, negative = inhibition
1 | CN1CCC(=C2c3ccccc3C=Cc3ccccc32)CC1 | inactive | –
2 | COCCO | inactive | –
3 | CC(C)(C)c1cc(CCC(=O)OCC(COC(=O)CCc2cc(C(C)(C)C)c(O)c(C(C)(C)C)c2)(COC(=O)CCc2cc(C(C)(C)C)c(O)c(C(C)(C)C)c2)COC(=O)CCc2cc(C(C)(C)C)c(O)c(C(C)(C)C)c2)cc(C(C)(C)C)c1O | inactive | –
4 | CCN(CC)C(C)=O | inactive | –
5 | C=C(C)C(=O)OCCOc1ccccc1 | 35.6 µM (active) | –
6 | C=C(C)C(=O)OC(C)C | inactive | –
7 | CC(=O)c1ccc2c(c1)[C@H](NC(=O)c1ccc(F)cc1)[C@@H](O)C(C)(C)O2 | inactive | –
8 | CCCCCCCCCCCCCCCCCBr | – | 3.44% [at 23.6 µM] (inactive)
9 | O=C1Nc2cc(Cl)ccc2Oc2ccccc21 | inactive | –
10 | Cn1c(=O)c2c(ncn2CC(O)CO)n(C)c1=O (stereo not given) | inactive | –
11 | C[Si](C)O[Si](C)(C)O[Si](C)(C)O[Si](C)C | inactive | –
12 | CCCCCC/C=C/C=O | inactive | –
13 | C[C@@H](C1=C(CCN(C)C)Cc2ccccc21)c1ccccn1 | inactive | –
14 | CCCC(=O)OCC | inactive | –
15 | CCCCCCCCCO | inactive | –
16 | CCCCCCCCN(C)C | inactive | –
17 | CCN(CC)CCNC(C(=O)OCCC(C)C)c1ccccc1 (stereo not given) | inactive | –
18 | CNS(=O)(=O)Cc1ccc2[nH]cc(CCN(C)C)c2c1 | inactive | –
19 | C=Cc1c(C)c2cc3[nH]c(cc4nc(cc5nc(cc1[nH]2)C(C)=C5CCC(=O)O)C(CCC(=O)O)=C4C)c(C)c3C=C | inactive | –
20 | Cn1c(NCCN(CCO)CCCc2ccc([N+](=O)[O-])cc2)cc(=O)n(C)c1=O | inactive | –

Row | SMILES | Potency | activity change, negative = inhibition
21 | CN(C)CCCOc1nn(Cc2ccccc2)c2ccccc12 | inactive | –
22 | CCCCCOC(=O)c1ccc(O)cc1 | 36 µM (active) | –
23 | Cl/C(=C\n1cncn1)c1ccc(Cl)cc1Cl | inactive | –
24 | NCCCOCCOCCOCCCN | inactive | –
25 | O=C(O)c1cn(C2CC2)c2cc(Cl)c(F)cc2c1=O | inactive | –
26 | O=C(CCN1CCN2CCCC2C1)N1c2ccccc2Sc2ccc(Cl)cc21 (stereo not given) | – | -1.42% [at 23.6 µM] (inactive)
27 | CC(Cc1cccc(C(F)(F)F)c1)NCCOC(=O)c1ccccc1 (stereo not given) | inactive | –
28 | CC1(C)[C@H]2CC[C@]1(C)[C@H](O)C2 | inactive | –
29 | O=C=NC1CCC(CC2CCC(N=C=O)CC2)CC1 (stereo not given) | inactive | –
30 | Cc1cc(NC(=O)C(=O)O)cc(C)c1Oc1ccc(O)c2c1CCC2 | 35.6 µM (active) | –
31 | CC1=CC(=O)/C(=C(/C)O)C(=O)O1 | inactive | –
32 | N[C@H]1C(O)O[C@H](CO)[C@H](O)[C@@H]1O (stereo not given in full) | inactive | –
33 | CCOC(=O)CC(C)C | inactive | –
34 | CCN(CC)C(C)CN1c2ccccc2Sc2ccccc21 (stereo not given) | inactive | –
35 | CC(=O)/C(C)=C/C1C(C)=CCCC1(C)C (stereo not given) | inactive | –
36 | COC(=O)C(C)=O | inactive | –
37 | CN(C)CCCNCCCN | inactive | –
38 | CCC(C)N(C)C(=O)c1cc2ccccc2c(-c2ccccc2Cl)n1 (stereo not given) | inactive | –
39 | OC(CCN1CCCCC1)(c1ccccc1)C1CCCCC1 (stereo not given) | inactive | –
40 | CCCOc1ccc2nc(NC(=O)OC)[nH]c2c1 | inactive | –

— PubChem BioAssay (Tox21)
